Each structure is given as a SMILES string. Values without a mark were called inactive.

Common to all, as to test: log2 ratio of Biotin-Ahx-Ub-VS probe labelling (fragment/DMSO); higher = less target engagement (more negative = stronger competition), active = hit call of the paper (q ≤ 0.05, log2 ratio ≤ -1)
Common to all, as to conditions: compound concentration: 200 uM; treatment time: 3 h

The target of one test is T1, OTUD6B (UniProt Q8N6M0).
T1 sequence (whole entry): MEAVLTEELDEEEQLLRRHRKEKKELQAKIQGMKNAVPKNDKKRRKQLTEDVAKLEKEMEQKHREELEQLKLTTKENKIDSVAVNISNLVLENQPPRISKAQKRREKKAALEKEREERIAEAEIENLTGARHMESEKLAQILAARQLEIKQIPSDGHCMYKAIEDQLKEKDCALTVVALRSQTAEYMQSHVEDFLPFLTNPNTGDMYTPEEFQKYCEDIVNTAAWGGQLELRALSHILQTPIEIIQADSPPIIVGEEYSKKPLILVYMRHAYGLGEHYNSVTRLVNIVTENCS
The method, boiled down:
(§1)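 HEK293T lysate in Tris/CHAPS/IGEPAL buffer with protease inhibitors (495 µg per sample) was given fragment at 200 µM or vehicle for 3 h, in triplicate. It then received Biotin-Ahx-Ub-VS at 0.5 µM final for 1 h. Labelled DUBs were NeutrAvidin-enriched, digested with LysC and trypsin, and run by diaPASEF LC-MS/MS. Values are average log2 fragment/vehicle ratios by unpaired t-test on global-median-normalised Spectronaut quantities of proteins with ≥2 unique peptides.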

In a further test the target is T2, OTUD7B (UniProt Q6GQQ9).
T2 sequence (whole entry): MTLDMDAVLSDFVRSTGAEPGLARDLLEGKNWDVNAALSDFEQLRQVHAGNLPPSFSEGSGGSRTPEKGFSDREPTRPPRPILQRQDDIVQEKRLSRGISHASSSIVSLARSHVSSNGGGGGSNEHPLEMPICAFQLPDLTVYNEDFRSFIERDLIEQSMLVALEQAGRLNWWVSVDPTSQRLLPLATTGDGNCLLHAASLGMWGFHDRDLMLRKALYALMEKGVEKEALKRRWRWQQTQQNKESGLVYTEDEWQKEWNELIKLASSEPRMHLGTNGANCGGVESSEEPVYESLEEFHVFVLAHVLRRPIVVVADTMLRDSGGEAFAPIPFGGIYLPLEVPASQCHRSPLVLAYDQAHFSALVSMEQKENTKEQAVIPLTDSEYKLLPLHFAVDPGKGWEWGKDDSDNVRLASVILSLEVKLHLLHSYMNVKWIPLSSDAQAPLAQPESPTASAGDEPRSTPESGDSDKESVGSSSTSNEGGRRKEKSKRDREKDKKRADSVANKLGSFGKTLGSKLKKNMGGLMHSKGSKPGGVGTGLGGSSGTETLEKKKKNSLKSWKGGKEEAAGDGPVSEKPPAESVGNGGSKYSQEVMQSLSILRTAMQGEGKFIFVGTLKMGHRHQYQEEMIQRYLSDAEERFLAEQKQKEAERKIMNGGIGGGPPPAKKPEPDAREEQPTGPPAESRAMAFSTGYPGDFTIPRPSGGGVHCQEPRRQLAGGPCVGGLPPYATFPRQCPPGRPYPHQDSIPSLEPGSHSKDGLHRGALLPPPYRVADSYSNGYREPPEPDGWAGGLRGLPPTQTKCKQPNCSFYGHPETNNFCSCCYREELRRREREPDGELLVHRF
The method, boiled down: as §1

A further test deals with PRPF8 (UniProt Q6P2Q9). The method, boiled down:
as §1

The next test concerns the target T3, PSMD7 (UniProt P51665).
T3 sequence (whole entry): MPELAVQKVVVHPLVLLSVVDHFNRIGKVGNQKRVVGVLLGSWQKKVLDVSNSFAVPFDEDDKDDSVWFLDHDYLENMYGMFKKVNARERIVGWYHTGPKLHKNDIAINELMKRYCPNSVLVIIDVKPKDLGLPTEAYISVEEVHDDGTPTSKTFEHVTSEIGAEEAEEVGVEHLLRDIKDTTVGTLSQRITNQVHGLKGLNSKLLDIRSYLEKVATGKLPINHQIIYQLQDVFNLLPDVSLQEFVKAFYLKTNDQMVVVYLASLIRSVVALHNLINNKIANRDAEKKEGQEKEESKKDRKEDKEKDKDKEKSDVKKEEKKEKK
The method, boiled down:
as §1

For a further test, the target named is UCHL1 (UniProt P09936). The method, boiled down: as §1
The target of the next test is T4, UCHL3 (UniProt P15374).
T4 sequence (whole entry): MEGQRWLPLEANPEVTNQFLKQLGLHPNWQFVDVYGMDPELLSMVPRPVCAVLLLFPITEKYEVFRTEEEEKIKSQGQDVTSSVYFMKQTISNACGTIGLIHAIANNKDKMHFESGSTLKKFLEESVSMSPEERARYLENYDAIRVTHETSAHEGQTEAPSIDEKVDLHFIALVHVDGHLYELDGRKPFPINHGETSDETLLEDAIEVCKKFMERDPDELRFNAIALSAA
The method, boiled down:
as §1

The next test concerns the target T5, UCHL5 (UniProt Q9Y5K5).
T5 sequence (whole entry): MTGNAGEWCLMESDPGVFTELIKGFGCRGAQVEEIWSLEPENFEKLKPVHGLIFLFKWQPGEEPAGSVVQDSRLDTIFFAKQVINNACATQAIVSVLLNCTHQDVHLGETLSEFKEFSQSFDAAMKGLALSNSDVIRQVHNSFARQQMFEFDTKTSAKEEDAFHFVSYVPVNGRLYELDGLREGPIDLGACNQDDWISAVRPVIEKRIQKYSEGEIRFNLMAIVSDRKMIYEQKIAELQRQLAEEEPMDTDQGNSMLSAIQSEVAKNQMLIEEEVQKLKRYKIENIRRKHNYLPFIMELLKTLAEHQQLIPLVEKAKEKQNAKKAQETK
In outline: as §1

In the next test the target is USP10 (UniProt Q14694). In outline:
as §1

The target in another test is T6, USP15 (UniProt Q9Y4E8).
T6 sequence (whole entry): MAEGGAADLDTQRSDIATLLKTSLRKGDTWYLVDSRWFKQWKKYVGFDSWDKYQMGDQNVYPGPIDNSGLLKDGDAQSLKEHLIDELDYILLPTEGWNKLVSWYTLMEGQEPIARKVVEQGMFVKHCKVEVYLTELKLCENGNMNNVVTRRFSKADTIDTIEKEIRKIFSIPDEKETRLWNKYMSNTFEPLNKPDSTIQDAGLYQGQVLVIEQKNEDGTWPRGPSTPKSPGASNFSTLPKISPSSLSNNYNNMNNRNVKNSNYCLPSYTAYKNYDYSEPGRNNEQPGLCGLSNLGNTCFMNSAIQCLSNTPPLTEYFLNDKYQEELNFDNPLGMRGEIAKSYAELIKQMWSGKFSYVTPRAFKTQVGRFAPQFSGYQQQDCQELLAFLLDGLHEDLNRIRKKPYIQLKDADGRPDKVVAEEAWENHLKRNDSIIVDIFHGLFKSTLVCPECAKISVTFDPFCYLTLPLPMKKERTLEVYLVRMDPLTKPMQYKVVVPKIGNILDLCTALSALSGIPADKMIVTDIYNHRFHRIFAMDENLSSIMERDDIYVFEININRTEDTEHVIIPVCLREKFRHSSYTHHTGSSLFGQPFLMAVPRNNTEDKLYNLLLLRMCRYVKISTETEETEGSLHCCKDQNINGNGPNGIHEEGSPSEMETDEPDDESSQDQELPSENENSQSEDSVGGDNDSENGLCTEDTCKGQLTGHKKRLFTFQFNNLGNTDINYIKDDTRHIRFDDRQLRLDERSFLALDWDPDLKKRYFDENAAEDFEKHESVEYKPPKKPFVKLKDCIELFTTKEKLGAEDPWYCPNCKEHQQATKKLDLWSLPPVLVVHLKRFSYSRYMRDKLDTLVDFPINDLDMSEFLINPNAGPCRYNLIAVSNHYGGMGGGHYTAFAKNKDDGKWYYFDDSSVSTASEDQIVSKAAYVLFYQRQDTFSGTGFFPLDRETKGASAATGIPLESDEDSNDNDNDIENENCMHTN
The method, boiled down: as §1

Another test deals with USP16 (UniProt Q9Y5T5). The method, boiled down: as §1
Chain of USP16 (Q9Y5T5 whole entry, looked up): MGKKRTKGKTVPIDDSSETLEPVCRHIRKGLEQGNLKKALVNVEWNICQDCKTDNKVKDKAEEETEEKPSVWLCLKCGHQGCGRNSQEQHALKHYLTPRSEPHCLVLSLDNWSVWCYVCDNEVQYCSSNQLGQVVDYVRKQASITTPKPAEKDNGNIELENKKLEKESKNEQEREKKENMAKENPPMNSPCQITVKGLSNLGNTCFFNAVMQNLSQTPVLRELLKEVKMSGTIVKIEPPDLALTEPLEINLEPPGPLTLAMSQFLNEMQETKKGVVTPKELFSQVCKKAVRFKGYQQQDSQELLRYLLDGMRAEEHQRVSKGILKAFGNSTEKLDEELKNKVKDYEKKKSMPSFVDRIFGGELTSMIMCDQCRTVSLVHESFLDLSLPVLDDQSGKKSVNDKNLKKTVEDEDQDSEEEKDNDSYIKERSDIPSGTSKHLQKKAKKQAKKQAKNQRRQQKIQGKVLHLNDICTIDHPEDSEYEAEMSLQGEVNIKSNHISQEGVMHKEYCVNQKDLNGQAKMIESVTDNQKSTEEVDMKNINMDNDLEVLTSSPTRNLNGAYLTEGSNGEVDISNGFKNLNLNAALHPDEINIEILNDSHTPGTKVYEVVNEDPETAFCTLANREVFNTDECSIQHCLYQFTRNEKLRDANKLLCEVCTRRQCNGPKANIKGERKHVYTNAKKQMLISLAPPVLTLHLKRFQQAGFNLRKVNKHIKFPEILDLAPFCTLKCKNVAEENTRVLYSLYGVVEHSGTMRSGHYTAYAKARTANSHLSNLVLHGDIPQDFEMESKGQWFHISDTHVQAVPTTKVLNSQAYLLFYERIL

Chain of UCHL1 (P09936 whole entry, looked up): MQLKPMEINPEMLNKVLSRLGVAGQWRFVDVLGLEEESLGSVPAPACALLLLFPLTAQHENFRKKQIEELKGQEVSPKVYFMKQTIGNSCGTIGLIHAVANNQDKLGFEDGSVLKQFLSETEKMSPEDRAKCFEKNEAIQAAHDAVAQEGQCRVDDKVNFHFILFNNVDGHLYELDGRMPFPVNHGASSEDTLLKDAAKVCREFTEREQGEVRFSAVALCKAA
Chain of USP10 (Q14694 whole entry): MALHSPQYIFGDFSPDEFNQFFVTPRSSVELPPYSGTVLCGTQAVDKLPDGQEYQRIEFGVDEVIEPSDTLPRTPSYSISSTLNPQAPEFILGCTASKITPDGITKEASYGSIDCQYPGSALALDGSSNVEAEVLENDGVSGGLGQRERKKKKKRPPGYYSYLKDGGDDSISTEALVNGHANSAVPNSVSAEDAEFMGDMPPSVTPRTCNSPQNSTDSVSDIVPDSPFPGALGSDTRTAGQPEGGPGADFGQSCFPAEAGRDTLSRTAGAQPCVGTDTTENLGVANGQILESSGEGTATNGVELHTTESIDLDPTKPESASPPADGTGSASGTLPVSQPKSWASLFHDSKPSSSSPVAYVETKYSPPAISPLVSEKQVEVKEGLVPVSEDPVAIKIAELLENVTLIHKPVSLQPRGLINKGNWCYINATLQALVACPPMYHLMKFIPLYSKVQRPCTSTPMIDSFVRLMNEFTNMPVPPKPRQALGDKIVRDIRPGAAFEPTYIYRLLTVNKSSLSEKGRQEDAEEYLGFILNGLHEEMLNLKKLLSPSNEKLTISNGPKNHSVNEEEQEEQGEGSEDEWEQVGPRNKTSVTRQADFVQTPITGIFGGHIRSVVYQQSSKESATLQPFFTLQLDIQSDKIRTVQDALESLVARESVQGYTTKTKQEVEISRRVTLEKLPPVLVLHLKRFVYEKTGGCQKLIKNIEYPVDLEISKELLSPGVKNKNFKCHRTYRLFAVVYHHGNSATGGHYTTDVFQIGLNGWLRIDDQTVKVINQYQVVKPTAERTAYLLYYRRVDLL

Take `O=C(CCl)N1CCCC2CCCCC21` (stereo not given): the “log2 ratio of Biotin-Ahx-Ub-VS probe labelling” value was 0.111 in the test with OTUD6B; -0.246 with OTUD7B; 0.0617 with PRPF8; -0.09 in the test with PSMD7; -1.06 (active) with UCHL1; 0.0783 in the test with UCHL3. Also, the “log2 ratio of Biotin-Ahx-Ub-VS probe labelling” value in the test with UCHL5 is -0.193; with USP10 it was -0.167; with USP15, -0.1; in the test with USP16 it was -0.257.

The values are drawn from the supplement of paper PMC11732987, “Enantioselective OTUD7B fragment discovery through chemoproteomics screening and high-throughput optimisation” (Communications Chemistry, 2025).
